Activity calls are given as the source filed them.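 How the source made its calls, unless noted: active means inhibition at or above 50% relative to wild type and mutant plate controls; inactive means inhibition below 50%.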

Assay [1] in a line: inhibitors of TNFa-induced NFkB p65 translocation, primary screen, imaging, HUVEC, MLSMR starter and 10KST1 sets (AID 438;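 active means inhibition above 20% together with a positive visual image hit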;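 further: compound added about 3h40 before a 20 min TNFalpha stimulation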;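 on inhibition: signal is the nuclear over cytoplasmic p65 intensity ratio per well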). Conditions: HUVEC TNFa-induced p65 nuclear translocation; cell count: measured here: nuclei count (cytotoxicity indicator), at 2.08 µM unless noted; inhibition: at 2 µM, stronger effect = higher value unless noted.
Assay [2] is described as follows: endothelial E-selectin expression blockers – imaging, HUVEC, immunofluorescence, MLSMR starter and 10KST1 sets, primary screen (AID 487;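 active means visually confirmed hit in the image check and inhibition above 20%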;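 on inhibition: signal is fraction of cell area covered by stained E-selectin grains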;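 on nuclei count: 100% = median nuclei count of all wells on the same plate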). The note with it: HUVEC TNFalpha-induced E-selectin immunofluorescence imaging, at 2 µM; inhibition: stronger effect = higher value; nuclei count: measured here: cell number, toxicity.
The nature of assay [3]: Primary imaging screen for DUSP6 inhibitors that restore phospho-Erk in transfected HeLa cells, chemical complementation (AID 609;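 active means compounds giving at least 50% inhibition in the cell-based MKP-3 phosphatase rescue imaging test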;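 on inhibition: phospho-Erk level distribution per well compared with pooled transfected vehicle control wells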). Conditions: HeLa MKP-3 transfected, phospho-Erk imaging KS statistic, at 10 µM.
The target in assay [4] is Dual specificity protein phosphatase 6 (Homo sapiens) (UniProt Q16828). Described as above. Conditions: HeLa MKP-3 transfected, phospho-Erk imaging KS statistic, at 10 µM, stronger effect = higher value.
Assay [5] has as its target Voltage-gated potassium channel subunit beta-2 (Rattus norvegicus) (UniProt P62483). Put plainly: inhibitors of rat Kvbeta2 reductase activity – biochemical, NADPH fluorescence, primary screen (AID 622;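 active means fluorescence slope higher than the sample average by over 3 SD, cut at about -0.22 in these data, passing the limit was not always enough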;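 further: slope of raw intensity against log time taken from 70 to 1610 s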). Conditions: recombinant KvBeta, 4-cyanobenzaldehyde reduction, at 10 µM, stronger effect = higher value.
Assay [6] has the same target. The experiment in a line: enhancers of rat Kvbeta2 NADPH turnover – biochemical, NADPH fluorescence, primary screen (AID 623;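 active means NADPH fluorescence slope more negative than the mean of all samples by about 3 SD, 99.7% confidence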;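 further: fluorescence intensity change per second fitted from 20 to 320 s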). Conditions: Recombinant KvBeta, NADPH fluorescence decrease slope, 10 min; at 10 µM; stronger effect = lower value.
For assay [7], the target named is Alpha-2C adrenergic receptor (Homo sapiens) (UniProt P18825). Put plainly: compounds altering alpha2C-coupled GIRK flux – cell-based, HEK293 alpha2C/GIRK1/2, thallium flux, primary screen (AID 624;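 active means fluorescence slope after compound addition differing from the mean of all screened samples at 99.7% confidence, in either direction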;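 further: slope of fluorescence ratio to pre-addition baseline per second over 15 to 24 s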). Conditions: thallium flux BTC fluorescence, at 10 µM, actives lie on both sides.
Assay [8] is described as follows: inhibitors of larval lipid processing in zebrafish, primary screen, whole organism, PED6 fluorescence, gall bladder and intestine (AID 686;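 active means a full or partial loss of lipid-probe fluorescence in the fish gall bladder, intestine or both, judged by eye; inactive means no fluorescence loss, or compound toxic to the fish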;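 further: larvae 5 to 7 days old with five fish per well; signal comes from phospholipase A2 cleavage of quenched PED6 carried via bile; overnight exposure to compound and PED6 before scoring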). The note with it: Zebrafish larvae PED6 lipid processing, fluorescence scoring.
The nature of assay [9]: loss of swimming-algae plug formation – whole organism, Chlamydomonas reinhardtii, WT vs cilia-less mutant, absorbance, 96-well, primary screen (AID 463189).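 Further: 0% = wild type cc124 cells in DMSO and 100% = ciliumless bld1 mutant cells.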 Conditions: Chlamydomonas reinhardtii gravitaxis, OD600 absorbance, 2 days; at 10 µM; stronger effect = higher value.
Assay [10] addresses Muscarinic acetylcholine receptor M4 (Homo sapiens) (UniProt P08173). The experiment in a line: M4-linked GIRK flux change, two-sided – cell-based, HEK293 M4/GIRK, thallium flux, BTC-AM, M4 allosteric agonist project, primary screen (AID 625;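 active means fluorescence slope after compound addition differing from the mean of all tested samples at 99.7% confidence, mostly higher but some lower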;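 further: thallium influx through GIRK channels coupled to M4 in HEK293 cells with BTC-AM dye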). Conditions: at 10 µM, actives lie on both sides.
The mark [11] stands for this setting: measured here: cell density z-score.
[12] abbreviates: measured here: nuclear c-Myc green intensity z-score.
The mark [13] stands for this setting: measured here: nuclear pErk red intensity z-score, stronger effect = higher value.

Alpha-2C adrenergic receptor (Homo sapiens), sequence (P18825 whole entry, looked up): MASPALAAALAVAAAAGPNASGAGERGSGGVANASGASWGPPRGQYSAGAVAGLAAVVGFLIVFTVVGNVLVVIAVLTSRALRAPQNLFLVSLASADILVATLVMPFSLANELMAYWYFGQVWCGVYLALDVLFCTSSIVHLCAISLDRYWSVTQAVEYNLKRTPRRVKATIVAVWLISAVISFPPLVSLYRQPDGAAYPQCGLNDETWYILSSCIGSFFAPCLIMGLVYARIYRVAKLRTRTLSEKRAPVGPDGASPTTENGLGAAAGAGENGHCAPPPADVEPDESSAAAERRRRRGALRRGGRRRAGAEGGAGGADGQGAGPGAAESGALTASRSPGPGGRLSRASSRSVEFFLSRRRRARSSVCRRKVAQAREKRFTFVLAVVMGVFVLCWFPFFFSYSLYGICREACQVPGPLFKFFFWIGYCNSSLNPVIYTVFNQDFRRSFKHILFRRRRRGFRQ
Voltage-gated potassium channel subunit beta-2 (Rattus norvegicus), sequence (P62483 whole entry, looked up): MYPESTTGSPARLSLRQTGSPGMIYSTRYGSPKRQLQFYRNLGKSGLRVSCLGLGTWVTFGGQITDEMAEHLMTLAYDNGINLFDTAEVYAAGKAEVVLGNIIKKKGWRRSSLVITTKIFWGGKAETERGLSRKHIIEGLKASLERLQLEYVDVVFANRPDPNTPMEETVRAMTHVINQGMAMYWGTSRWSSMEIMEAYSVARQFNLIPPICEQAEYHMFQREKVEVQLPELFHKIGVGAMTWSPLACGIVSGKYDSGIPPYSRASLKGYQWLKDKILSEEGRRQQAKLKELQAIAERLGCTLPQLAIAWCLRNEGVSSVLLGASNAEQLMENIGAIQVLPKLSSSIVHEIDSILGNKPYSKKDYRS
Dual specificity protein phosphatase 6 (Homo sapiens), sequence (Q16828 whole entry, looked up): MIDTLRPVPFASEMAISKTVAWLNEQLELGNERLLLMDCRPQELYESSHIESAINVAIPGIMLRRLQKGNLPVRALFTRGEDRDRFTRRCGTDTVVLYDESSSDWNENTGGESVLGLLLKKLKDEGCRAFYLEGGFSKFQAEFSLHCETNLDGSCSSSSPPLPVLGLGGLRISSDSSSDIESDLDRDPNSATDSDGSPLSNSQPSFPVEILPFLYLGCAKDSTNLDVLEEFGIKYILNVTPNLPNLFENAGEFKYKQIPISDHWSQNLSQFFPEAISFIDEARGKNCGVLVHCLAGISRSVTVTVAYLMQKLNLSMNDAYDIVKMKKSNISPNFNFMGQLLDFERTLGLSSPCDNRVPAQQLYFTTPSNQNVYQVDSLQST
Muscarinic acetylcholine receptor M4 (Homo sapiens), sequence (P08173 whole entry, looked up): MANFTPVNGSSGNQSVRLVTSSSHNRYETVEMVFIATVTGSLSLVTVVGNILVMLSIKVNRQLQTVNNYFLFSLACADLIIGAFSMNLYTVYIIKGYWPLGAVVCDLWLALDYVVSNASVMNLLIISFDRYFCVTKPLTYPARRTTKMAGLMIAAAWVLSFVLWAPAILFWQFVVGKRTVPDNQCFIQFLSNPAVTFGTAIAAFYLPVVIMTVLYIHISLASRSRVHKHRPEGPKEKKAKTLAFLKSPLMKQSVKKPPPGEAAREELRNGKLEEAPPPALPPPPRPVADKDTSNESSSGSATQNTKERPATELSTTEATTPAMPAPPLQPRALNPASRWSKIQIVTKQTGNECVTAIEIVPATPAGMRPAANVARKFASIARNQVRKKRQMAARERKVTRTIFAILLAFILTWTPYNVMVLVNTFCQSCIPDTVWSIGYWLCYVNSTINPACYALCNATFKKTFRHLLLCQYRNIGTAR

In [1], `CCCCSP1(=S)NCCCN1` registered a cell count of 430. Besides, the inhibition is -6.2% (inactive) in [1], -45.8% (inactive) in assay [2], 22.7% (inactive) in [4] and 32.8% (inactive) in assay [9]. Also, in [2], the nuclei count was 139%. Further, the results for the z-score in [3] (setting [11]), in [3] (setting [12]) and in [3] (setting [13]) were 1.38, -0.994 and 0.0968, respectively. Moreover, in [5], the fluorescence slope is -0.484 (inactive). Moreover, the NADPH fluorescence slope in [6] is -0.000231 (inactive). Further, the slope in [7] was 0.00525 (inactive). For the same compound, the call in assay [8] was inactive.
Compound `CCN(CC)c1ccc(N=Cc2c(O)n(-c3ccccc3C)c(=O)[nH]c2=O)cc1` displayed a cell count in assay [1] of 337. For the same compound, the inhibition in assay [1] was 3.8% (inactive); in assay [2], -48.3% (inactive); in assay [4], 7.01% (inactive); in assay [9] it was 24.7% (inactive). The compound also gave a nuclei count in [2] of 172%. Also, the z-score is -0.126 in assay [3] (setting [11]), 0.959 in [3] (setting [12]) and 0.0511 in assay [3] (setting [13]). For the same compound, the fluorescence slope in [5] is -0.394 (inactive). For the same compound, the NADPH fluorescence slope in [6] was -0.000163 (inactive). The slope in assay [7] is 0.00909 (inactive). In addition, in assay [8], the compound was called inactive.
`CN(C)CCc1nn[nH]n1` came in with a cell count in assay [1] of 586. For the same compound, the inhibition is -12.8% (inactive) in [1], -15.2% (inactive) in assay [2], 1.75% (inactive) in assay [4] and 25.8% (inactive) in [9]. In addition, the nuclei count in [2] is 115%. Besides, the z-score was -0.419 in assay [3] (setting [11]), 0.458 in assay [3] (setting [12]) and 0.261 in assay [3] (setting [13]). For the same compound, in assay [5], the fluorescence slope is -0.47 (inactive). In addition, the NADPH fluorescence slope in assay [6] was -0.000339 (inactive). Moreover, the slope in [7] is 0.00441 (inactive). Further, in [8], the outcome was inactive.
`O=C1c2ccccc2C(=O)N1Cc1nc2ccccc2c(=O)n1-c1cccnc1` registered a cell count in [1] of 485. In addition, the inhibition in assay [1] is -17.5% (inactive); in assay [2], 13.6% (inactive); in assay [4], -4.27% (inactive); in assay [9], 6.55% (inactive). This compound also had a nuclei count in assay [2] of 113%. Further, the z-score is -1.74 in [3] (setting [11]), -0.21 in [3] (setting [12]) and 1.85 in assay [3] (setting [13]). Besides, the fluorescence slope in [5] was -0.469 (inactive). Besides, the NADPH fluorescence slope in assay [6] was -1.2e-05 (inactive). In addition, in [7], the slope is 0.00521 (inactive). For the same compound, the outcome in assay [8] was inactive.
The compound `CCCCc1nc(N2CCNCC2)c(C#N)c2c1CSC(C)(C)C2` had a cell count in assay [1] of 519. Moreover, the inhibition in assay [1] is -12.8% (inactive); in [2], -143% (inactive); in assay [4], 7.42% (inactive); in assay [9], 55.2% (active). Further, the nuclei count in assay [2] turned out to be 135%. Further, the values for the z-score in assay [3] (setting [11]), in [3] (setting [12]) and in assay [3] (setting [13]) were 0.415, -0.261 and 0.643, respectively. Besides, the fluorescence slope in assay [5] is -0.49 (inactive); in [10] it was 0.00482 (inactive). For the same compound, the NADPH fluorescence slope in assay [6] was -0.000122 (inactive). For the same compound, the result in assay [8] was inactive.
`COc1cccc(-n2c(O)c(C=NCCN3CCOCC3)c(=O)[nH]c2=O)c1` displayed a cell count in assay [1] of 512. Besides, the inhibition was -1.1% (inactive) in [1], -10.1% (inactive) in [2], -5.26% (inactive) in [4] and -13% (inactive) in assay [9]. This compound also had a nuclei count in assay [2] of 92.8%. The z-score in assay [3] (setting [11]) is -1.1; in assay [3] (setting [12]), 2.1; in assay [3] (setting [13]) it was 0.315. Further, the fluorescence slope in assay [5] is -0.386 (inactive). Moreover, the NADPH fluorescence slope in assay [6] was -1.1e-05 (inactive). In assay [7], the slope was 0.00613 (inactive). Further, in assay [8], the call was inactive.
The compound `COc1ccc(Cn2c(O)c(C=NCCCn3ccnc3)c(=O)[nH]c2=O)cc1` displayed a cell count in assay [1] of 466. Moreover, the inhibition in assay [1] is -0.7% (inactive); in assay [2] it was 54% (inactive); in assay [4], 4.25% (inactive); in assay [9] it was -4.22% (inactive). In [2], this compound registered a nuclei count of 81.9%. Besides, the z-score is -1.17 in assay [3] (setting [11]), 0.328 in assay [3] (setting [12]) and 0.929 in assay [3] (setting [13]). Also, in [5], the fluorescence slope was -0.443 (inactive). The NADPH fluorescence slope in assay [6] was -1.5e-05 (inactive). The slope in assay [7] is 0.00461 (inactive). Moreover, the outcome in assay [8] was inactive.
The compound `CN1CCc2nc(SCC(=O)OC(C)(C)C)c(C#N)cc2C1` came in with a cell count in [1] of 606. The inhibition in assay [1] is -21.6% (inactive); in [2], -56.3% (inactive); in assay [4], 16% (inactive); in [9], 102% (active). Also, the nuclei count in [2] stood at 178%. Further, the z-score is -1.57 in assay [3] (setting [11]), -0.211 in [3] (setting [12]) and 0.501 in assay [3] (setting [13]). Further, the fluorescence slope in assay [5] is -0.316 (inactive). Besides, the NADPH fluorescence slope in assay [6] is -4.7e-05 (inactive). Moreover, the slope in assay [7] is 0.00437 (inactive). In addition, the call in assay [8] was inactive.
For `COc1ccc(C(=O)CN2CCOCC2)cc1F`, the cell count in assay [1] turned out to be 662. Besides, the inhibition in [1] was -8.3% (inactive); in assay [2] it was -111% (inactive); in assay [4], 5.57% (inactive); in [9] it was 0.889% (inactive). In assay [2], this compound displayed a nuclei count of 168%. Further, the results for the z-score in assay [3] (setting [11]), in [3] (setting [12]) and in assay [3] (setting [13]) were -0.933, 0.019 and -0.631, respectively. Moreover, in [5], the fluorescence slope was -0.506 (inactive). Besides, in [6], the NADPH fluorescence slope was -5.2e-05 (inactive). In addition, the slope in [7] was 0.0047 (inactive). In addition, in assay [8], the result was inactive.
As for `CCN(CC)CCCNC(=O)c1c(O)c2ccccc2n(Cc2ccccc2)c1=O`, in assay [1], the cell count was 520. Also, the inhibition in [1] was -4.8% (inactive); in [2], -10.6% (inactive); in assay [4], 15.8% (inactive); in assay [9], -10.8% (inactive). For the same compound, in assay [2], the nuclei count is 98.5%. For the same compound, the values for the z-score in [3] (setting [11]), in [3] (setting [12]) and in assay [3] (setting [13]) were 3.05, 0.407 and -1.44, respectively. Further, the fluorescence slope in assay [5] was -0.425 (inactive). In assay [6], the NADPH fluorescence slope is -6.7e-06 (inactive). Also, in assay [7], the slope is 0.00401 (inactive). Moreover, in [8], the compound was called inactive.
Consider `CC1(C)CC(n2[nH]c(=O)c3c2NC(=O)CSC3c2ccccc2)CCO1` (centres undefined), for which the cell count in assay [1] worked out at 532. Besides, the inhibition in [1] was 10.5% (inactive); in [2] it was -152% (inactive); in [4], 1.75% (inactive); in assay [9], -16.8% (inactive). In addition, the nuclei count in [2] is 128%. In addition, the z-score in [3] (setting [11]) is -0.163; in assay [3] (setting [12]) it was 0.684; in assay [3] (setting [13]), -0.467. Moreover, the fluorescence slope in assay [5] was -0.501 (inactive). Besides, the NADPH fluorescence slope in assay [6] was -2.3e-05 (inactive). For the same compound, in assay [7], the slope was 0.00596 (inactive). Further, the compound was called inactive in [8].
The compound `COc1cccc(CN2CCN(C(=O)COc3ccc4ccccc4c3)CC2)c1` had a cell count in assay [1] of 430. In addition, the inhibition is -6% (inactive) in assay [1], -195% (inactive) in [2], 11% (inactive) in assay [4] and 16.5% (inactive) in [9]. In addition, the nuclei count in assay [2] stood at 210%. Moreover, the z-score in assay [3] (setting [11]) is -0.132; in [3] (setting [12]), -0.0858; in assay [3] (setting [13]) it was -0.507. Also, in assay [5], the fluorescence slope is -0.354 (inactive). Besides, in assay [6], the NADPH fluorescence slope is -4.1e-06 (inactive). In addition, the slope in [7] was 0.00527 (inactive). In assay [8], the compound was classed as inactive.
With `CCOC(=O)[C@]1(C#N)[C@@H]2C=CC(C(C)=O)=CN2[C@@H](C(N)=O)[C@@H]1c1ccsc1`, in assay [1], the cell count is 560. The inhibition in assay [1] was -5.3% (inactive); in assay [2], -130% (inactive); in assay [4], -2.91% (inactive); in assay [9] it was 13.7% (inactive). In assay [2], this compound had a nuclei count of 212%. Besides, the z-score in [3] (setting [11]) was 0.77; in assay [3] (setting [12]), 0.227; in [3] (setting [13]), -0.321. In [5], the fluorescence slope was -0.358 (inactive). Moreover, the NADPH fluorescence slope in assay [6] is -1.4e-05 (inactive). For the same compound, the slope in assay [7] was -0.00125 (inactive). Further, the compound was called inactive in assay [8].

For the origin of these results see PubChem BioAssay.
